S2 tox: cell viability loss in ATXN counter-screen | S2 cells (HEK-293 line with an ATXN2-luciferase reporter) viability, CellTiter-Fluor protease fluorescence, 24 h | Potency, µM (highest dose often 56.7 µM), hits mostly cytotoxic | 400,000 tested, 0.49% active; note: potency is the fitted concentration of half-maximal effect; nearly all actives have a fitted effect of over 40% in size
PINK1 expr mod: modulators of PINK1 expression. 410,000 tested, 0.2% active. Potency, µM (highest dose often 76.6 µM), inactives show at the top dose activation (PINK1 increase), hits mostly activators. PINK1 immunofluorescence, high-content cytometry, 24 h; active = well fitted activation curve with a large enough effect; inconclusive = small, poorly fitted or top-dose-only effect; cell line not stated here; note: potency is the fitted concentration of half-maximal effect; % of control where 0% means no effect; nearly all actives have a fitted effect of over 65% in size
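Measures PINK1 amount and localization on or inside mitochondria by immunofluorescence. Stable cells get compounds at 5 concentrations for 24 hours before fixation and staining; CCCP controls included.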
ATXN2 expr inh: reduces ATXN2 reporter expression in HEK-293 cells. Potency, µM (highest dose often 57 µM), for inactives: top-dose activity change, negative = inhibition, usual class: inhibitors. HEK-293 ATXN2-luciferase reporter, luminescence, 24 h. 360,000 tested, 0.72% active; note: potency is the fitted concentration of half-maximal effect; % is set by controls: 0 for no effect and ±100 for the full control effect; nearly all actives have a fitted effect of over 55% in size
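qHTS (up to 57 uM final) was run with 24 h compound exposure of reporter cells at 37 °C. Each well was multiplexed: SteadyGlo luminescence measured ATXN2-luciferase expression after a fluorogenic Gly-Phe-AFC viability readout (25 uM final).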
SW480 rereplic: DNA re-replication induction in SW480 cells; SW480 DNA re-replication, Hoechst DNA content imaging, 48 h; Potency, µM (series often up to 46.1 µM), without a hit: top-dose re-replication activation, usual class: activators; 340,000 tested, 1.8% active; note: potency is the fitted concentration of half-maximal effect; % of control where 0% means no effect; nearly all actives have a fitted effect of over 55% in size
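Cells (250 per well) received 23 nL compound or DMSO by pin tool and were kept 48 hr at 37 C, 5% CO2. Nuclei were then stained with Hoechst for 40 min and scanned for DNA content.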
IL1B secr inh: inflammasome signaling inhibition, IL-1 beta readout | AID 743279 | activity change, % at 57.5 µM | THP-1 LPS/ATP IL-1B secretion, AlphaLISA, 16 h; stronger effect = lower value | 360,000 tested, 4.7% active; in the data active = activity change below about -50%; inconclusive = mostly about -30% to -49%; note: % is set by controls: 0 for no effect and ±100 for the full control effect
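THP-1 cells pretreated 1 hr with compounds (up to 57.5 uM final), then stimulated with LPS (250 ng/mL final) plus ATP (1.25 mM final); secreted IL-1B measured by AlphaLISA after 16 hr, decreased signal indicating inhibition.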
MCF10A rerep: induces DNA re-replication in MCF 10a normal breast cells; Potency, µM (top dose mostly 46.1 µM), inactives show top-dose activity, positive = re-replication, actives largely listed as activators; 350,000 tested, 2.9% active; MCF 10A DNA re-replication, Hoechst nuclear intensity, 48 h; note: potency is the fitted concentration of half-maximal effect; % of control where 0% means no effect; nearly all actives have a fitted effect of over 50% in size
Starred values were filed as active, the others as inactive; i = inactive; u = inconclusive; x = no result given; [ ] = remark or other dose. An excerpt weighted towards active compounds, which were near 7.1% of everything screened. Unless noted, calls come from the whole dose curve; as a rule, active = well fitted curve in the direction sought with a large enough effect; inconclusive = small, poorly fitted or top-dose-only effect, or another doubt; inactive = no such curve, though single readings can be large; an effect the other way counts as inactive or inconclusive.

SMILES | S2 tox | PINK1 expr mod | ATXN2 expr inh | SW480 rereplic | IL1B secr inh | MCF10A rerep
COc1ccccc1CNc1nc2ccccc2c2nc(-c3cccnc3)nn12 | i | 2% | 2% | x | x | x
Cc1ccc(CNC(=O)CCN2C(=O)COc3ccc(C)cc32)cc1 | i | 1% | 14% | x | x | x
C[C@@H](C[C@@H](O)[C@H](O)C(C)(C)O)[C@@H]1CC[C@]2(C)C3=CC[C@H]4C(C)(C)C(=O)CC[C@]4(C)[C@H]3CC[C@@]12C | x | 5% | u | 2% | -53* | u
COc1ccc(C=O)c(-c2c(-c3ccccc3OC)sc3ccccc23)c1 | u | -1% | -18% | x | 5 | x
O=C(CCl)N1N=C(c2ccco2)CC1c1ccco1 (stereo unspecified) | i | 6% | -15% | 21µM* | -99* | u
CO[C@@H]1[C@@H](O[C@@H]2O[C@H](C)[C@@H](O[C@H]3C[C@@](C)(O)[C@@H](O)[C@H](C)O3)[C@H](N(C)C)[C@H]2O)[C@@H](CC=O)C[C@@H](C)[C@@H](O[C@@H]2CC[C@H](N(C)C)[C@@H](C)O2)/C=C/C=C/C[C@@H](C)OC(=O)C[C@H]1O | i | x | x | x | x | x
COc1ccc(N(CC(=O)N2CCN(c3ccccc3)CC2)S(=O)(=O)c2c(C)nn(C)c2C)cc1 | i | 0% | 11% | x | x | x
CCCCNC(=S)Nc1ccc([N+](=O)[O-])cc1 | i | u | -20% | -4% | -74* | 18µM*
COc1ccc(-n2c(SCC(=O)Nc3cccc(C)c3C)nc3c([nH]c4ccccc43)c2=O)cc1 | x | -1% | x | x | x | x
COc1ccc2[nH]c3c(c2c1)CCN1C(=O)C(CC(=O)NC(C)(C)C)C[C@H](C(=O)N2CCOCC2)[C@@]31CCC1CCCC1 (stereo partly specified) | i | 6% | 5% | u | 10 | -3%
O=C1[C@H]2[C@@H](c3ccc(F)cc3)N3C(=O)N(c4cccc(Cl)c4)C(=O)[C@@]3(Cc3ccccc3)[C@H]2C(=O)N1C1CCCCC1 | i | 1% | 8% | 4% | -50* | 9%
O=C(Nc1cccc(Cl)c1)Nc1ccccc1C(=O)NCc1ccco1 | i | 3% | 40% | -1% | -53* | 6%
COc1cc2c(NC3CCN(C(C)C)CC3)nc(N3CCCN(C)CC3)nc2cc1OCCCN(C)C | x | -1% | x | x | x | x
O=C(c1ccc2c(c1)N(Cc1ccc(Cl)cc1)C(=O)c1ccccc1S2=O)N1CCC(Cc2ccccc2)CC1 (stereo unspecified) | i | 2% | u | x | x | x
Cc1ccc(C2=NN(C(=O)CSc3nc4ncc(Cl)cc4[nH]3)C(c3ccco3)C2)cc1 (stereo unspecified) | i | 0% | x | 3% | 0 | 5%
Nc1nc(CCl)nc(Nc2ccc3ccccc3c2)n1 | 3.4µM* | -1% | 3.8µM* | 19% | -99* | u
CCN(C(=O)CSc1ccc2ccccc2n1)C1CCCCC1 | u | -1% | 4% | 3% | -69* | u
O=C1/C(=C\c2ccc(Cl)cc2)CCC1CNc1ccc(Cl)cc1 (stereo unspecified) | u | -1% | u | u | -57* | 5.8µM*
COC(=O)c1nc2n(n1)C(c1cccc(Cl)c1)C1=C(CCCC1=O)N2 (stereo unspecified) | i | 1% | -1% | 0% | -2 | 15%
CN(C)c1ccc(N=Cc2nc(-c3ccccc3)oc2O)cc1 | i | 26% | 29% | 11% | -18 | 11%
CCOP(=O)(OCC)C(C)(C)NC(=O)Nc1ccc(Cl)c(Cl)c1 | i | 0% | -16% | 11% | -67* | -2%
O=C(Cn1cnc2c(NCc3ccccc3)ncnc21)NCc1ccccc1 | i | 11% | -1% | 12µM* | 85 | 9.2µM*
CCC(C)N=C1Sc2nc3ccc(C)cc3cc2CN1CCOC (stereo unspecified) | i | 3% | 9% | 23% | -83* | u
COc1ccccc1NC(=O)c1ccc([N+](=O)[O-])o1 | i | 0% | -24% | 7.3µM* | -83* | u
O=C(CCc1cccnc1)NCC1Cc2cccc(-c3ncccn3)c2O1 (stereo unspecified) | i | -1% | x | x | x | x
O=C(CCCSc1nnc(SCCCC(=O)c2ccc(F)cc2)s1)c1ccc(F)cc1 | i | x | -24% | u | -81* | u
CCn1cc(C(=O)NCc2ccc(C)cc2)c(=O)c2cc(S(=O)(=O)N3CCCCCC3)ccc21 | i | 4% | 9% | x | x | x
COc1ccc(NC(=O)CC2CCCCC2)cc1OC | i | 2%[38.3 µM] | 26% | 7.3µM* | 15 | 5.8µM*
COc1ccc(/C=C2/C(=O)OCc3cc(OC)c(OC)cc32)cc1 | u | 4% | u | 4.1µM* | -51* | u

Screening results deposited in PubChem by National Center for Advancing Translational Sciences (NCATS).
